Reference: PubChem BioAssay AID1159580 (chemical genetic matrix, 2015)
Among all 5,500 compounds or so, about 2,000 (36%) were called active. About 18% were inconclusive and are not listed. No stated cut-off is given here; in the data, active means normalized growth mostly below about 0.91 (no sharp cut-off); inconclusive means no clear call, values can overlap the other calls; inactive means mostly above about 0.92. The list shows a part of the results.

Test: chemical genetic growth profiling, strain panel (AID 1159580);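 further: tested at 20 µM; growth read once vehicle control cultures reached saturation at 30 °C; 1 = growth at the plate median or of vehicle wells; lower values mean less growth of the strain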
Conditions: S. cerevisiae deletion strains, growth OD

Measured: normalized growth

CCN(CC)C(=O)N[C@@H]1C=C2c3cccc4[nH]cc(c34)C[C@H]2N(C)C1
inactive: locus YAL040C, strain CLN3, active compounds read low 1.08 | locus YCL061C, strain MRC1 (second series), active compounds read low 1 | locus YDR363W, strain ESC2, active compounds read low 0.989 | locus YER002W, strain NOP16, active compounds read low 1 | locus YGR078C, strain PAC10, active compounds read low 0.985 | locus YJR075W, strain HOC1, active compounds read low 0.983 | locus YMR263W, strain SAP30, active compounds read low 0.991 | locus YNL153C, strain GIM3, active compounds read low 1.02 | locus YNL175C, strain NOP13, active compounds read low 1.01 | locus YNL197C, strain WHI3, active compounds read low 1 | locus YNL224C, strain SQS1, active compounds read low 0.997 | locus YNL322C, strain KRE1, active compounds read low 0.997 | locus YOR083W, strain WHI5 (second series), active compounds read low 0.992
